Sampled rows, rich in hits. Any-hit rate of the full collection: about 2.6%.
LGR2 antag: inhibitors of bursicon-induced LGR2 CRE-luciferase signal, primary screen, cell-based, HEK293, CRE-luciferase reporter, bursicon stimulation; Drosophila bursicon receptor LGR2 (rickets); bursicon-stimulated, 4 h; inhibition, % at 9.99 µM; 0.35% of 380,000 active; AID 720647, 2013;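 active = drop in luminescence signal, shown as inhibition above about 50% in the replicate tests, limit read from the data, passing the limit was not always enough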;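 note: agonist challenge used bursicon conditioned medium at about half maximal strength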
EBV LMP1 NFkB: EBV LMP1-driven NF-kappaB luciferase reporter inhibitors, primary screen, cell-based, luminescence, single point; LMP1-induced NF-kappaB luciferase reporter cells; inhibition, % at 12.5 µM; 0.69% of 350,000 active; AID 504558, 2011; in the data active = inhibition above about 41%;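 note: 0% = neutral control wells and 100% = reference inhibitor control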
TROY NFkB inh: inhibitors of TROY-driven NF-kB signaling, primary screen, Q293 LMP1-TROYcd cells, NF-kB luciferase, uHTS; Q293 LMP1-TROYcd NF-kB luciferase reporter, 4 h; inhibition, % at 10 µM; 0.98% of 360,000 active; AID 1347056, 2019;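 active = compounds whose plate-normalised and pattern-corrected inhibition of the luciferase reporter signal at the single screening dose is 50% or more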
EWS-Fli inh: EWS/Fli-driven NR0B1 reporter inhibitors, primary screen, A673 cells, NR0B1 luciferase, luminescence, MLPCN library; viability-normalised; inhibition, % at 12.6 µM; 0.67% of 350,000 active; AID 651661, 2012;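 active = mean inhibition of at least 50% after viability correction, with every replicate also passing that limit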;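 note: firefly luciferase signal divided by Alamar Blue viability fluorescence both relative to DMSO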
TWEAK Fn14 block: inhibitors of TWEAK-Fn14 signaling, primary screen, luciferase reporter cells, uHTS | TWEAK-stimulated Fn14 reporter cells, luciferase luminescence, 8 h | inhibition, % at 10 µM | 2% of 360,000 active | AID 1159606, 2016; in the data active = inhibition above about 50%
* marks the source's active call; other numbers are inactive results; ! = not active in a repeat.

How did CN(C)CC(=O)N1[C@@H]2c3cccc(=O)n3C[C@H]1[C@H](CO)[C@H]2C(=O)NCc1ccccc1 do in these assays?
LGR2 antag: 10; EWS-Fli inh: 4

Results for O=C(NC1=NC2CCCCC2N1)c1ccccc1 (configuration not stated) ?
LGR2 antag: -4; EBV LMP1 NFkB: 29; TROY NFkB inh: 44; TWEAK Fn14 block: 76*

How did COc1cccc(S(=O)(=O)N2C[C@@H]3N[C@H](C2)C3c2ccc(-c3cccc(C)c3)cc2)c1 (some centres not stated) do in these assays?
LGR2 antag: 1; EWS-Fli inh: 55*!

What do the screens show for `O=S(=O)(NCc1ccc(Cl)c(Cl)c1)c1cc(Cl)ccc1N1CC[C@@H](O)C1`?
LGR2 antag: -9; EWS-Fli inh: -5

Results for CO[C@H]1CN(C)C(=O)c2cc(NC(C)=O)ccc2OC[C@@H](C)N(C(=O)c2cccnc2)C[C@@H]1C ?
LGR2 antag: -6; EWS-Fli inh: 0

How did CCNC(=O)C[C@@H]1CC[C@@H]2[C@H](COc3ccc(NC(=O)Cc4cccs4)cc3C(=O)N2C)O1 do in these assays?
LGR2 antag: 4; EWS-Fli inh: 0

How did CO[C@H]1CC[C@H]2CCN(C)C(=O)C[C@H](c3ccccc3)CN(C)C(=O)c3cccc(C#N)c3OC[C@H]1O2 do in these assays?
LGR2 antag: -12; EWS-Fli inh: 0

What do the screens show for `CCS(=O)(=O)Nc1ccc2c(c1)C(=O)N(C)[C@H]1CC[C@H](CC(=O)N[C@@H]3CCN(Cc4ccccc4)C3)O[C@@H]1CO2`?
LGR2 antag: 10; EWS-Fli inh: 2

Results for COCCn1c(C)cc(C(=O)CSc2nc3ccccc3s2)c1C ?
LGR2 antag: 61*; EBV LMP1 NFkB: 10; TROY NFkB inh: 60*; TWEAK Fn14 block: 51*

Results for Cc1ccc(-c2noc(-c3ccccc3F)n2)cc1 ?
LGR2 antag: -14; EBV LMP1 NFkB: -35; TROY NFkB inh: -37; EWS-Fli inh: 4; TWEAK Fn14 block: 7

What do the screens show for `O=C(Nc1cccc(Cl)c1)c1cc(N=Nc2ccc([N+](=O)[O-])cc2Cl)ccc1O`?
LGR2 antag: -15; EBV LMP1 NFkB: 3; TROY NFkB inh: 39; EWS-Fli inh: -25; TWEAK Fn14 block: 83*

How did COc1ccc(C(=O)/C=C/c2cc(OC)c(O)c(OC)c2)c(F)c1 do in these assays?
LGR2 antag: 22; EBV LMP1 NFkB: 18; TROY NFkB inh: 6; TWEAK Fn14 block: 56*

Results for COc1ccc(NC(=O)N2CCCc3ccccc32)c(OC)c1 ?
LGR2 antag: 3; EBV LMP1 NFkB: 8; TROY NFkB inh: 70*; EWS-Fli inh: -8; TWEAK Fn14 block: 51*

How did O=C(O)CCCN1C(=O)/C(=C\C(Cl)=C\c2ccccc2)SC1=S do in these assays?
LGR2 antag: -5; EBV LMP1 NFkB: -27; TROY NFkB inh: 26; EWS-Fli inh: inconclusive; TWEAK Fn14 block: 102*

How did Cc1ccc(S(=O)(=O)N[C@@H]2CC[C@H](CCn3cc(-c4cccnc4)nn3)O[C@@H]2CO)cc1 do in these assays?
LGR2 antag: 13; EWS-Fli inh: -6

What do the screens show for `Cc1ccc(NS(=O)(=O)c2ccc3c(c2)C(=O)c2ccccc2C3=O)c(C)c1`?
LGR2 antag: 7; EBV LMP1 NFkB: -7; TROY NFkB inh: -9; TWEAK Fn14 block: -4

What do the screens show for `CC1=CC(=O)C=C(C)C1=NOS(=O)(=O)c1ccccc1`?
LGR2 antag: -4; EBV LMP1 NFkB: 29; TROY NFkB inh: 42; TWEAK Fn14 block: 47

Results for Cc1ccccc1NC(=O)N1CCCC(c2nc(-c3ccc(C(C)C)cc3)no2)C1 (configuration not stated) ?
EBV LMP1 NFkB: -16; TROY NFkB inh: 74*; EWS-Fli inh: -22; TWEAK Fn14 block: 55*

Results for COc1cccc(NC(=O)N(C)C[C@@H]2Oc3cc(C#CC4(O)CCCC4)ccc3S(=O)(=O)N([C@H](C)CO)C[C@H]2C)c1 ?
LGR2 antag: 14; EWS-Fli inh: 3

How did O=C(c1cccs1)N1CCc2c([nH]c3ccccc23)C1c1ccccn1 (configuration not stated) do in these assays?
LGR2 antag: -17; EBV LMP1 NFkB: -5; TROY NFkB inh: -19; EWS-Fli inh: 2; TWEAK Fn14 block: 0

Bioassay records as filed in PubChem BioAssay.
